Screens from PubChem.
In the library only some 0.44% were active in any assay of this set; here they are far more common.
RGS12 GoLoco inh – inhibitors of human Gai1-RGS12 GoLoco interaction (red fluorophore); P63096; Gai1:RGS12 GoLoco peptide FP, rhodamine, 10 min; Potency, µM (top dose mostly 61.6 µM), for inactives: at the top dose activity, negative = inhibition, most hits filed as inhibitors; 0.44% of 230,000 active; active = well fitted inhibition curve with a large enough effect, not every such curve was filed as active; inactive = no such curve, though single readings can be large or run the other way; note: % is set by controls: 0 for no effect and ±100 for the full control effect; nearly all actives have a fitted effect of over 30% in size
ERG-DNA inh – ERG Ets/DNA interaction inhibition; fluorescence polarization, His-ERG Ets domain / labelled DNA; Potency, µM (doses to about 76.9 µM), for inactives: at the highest dose FP activity, negative = inhibition, usual class: inhibitors; 0.028% of 370,000 active; AID 624246; active = well fitted inhibition curve with a large enough effect in the polarisation, with a control signal flat; inconclusive = small, poorly fitted or top-dose-only effect, or effect the other way, or a change in a side signal; inactive = no such curve, though single readings can be large or run the other way; the % refers to the polarisation;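 note: polarization taken with two DNA probes labelled with fluorescein and Texas red; % of control where 0% means no effect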
Target sequence (P11308 whole entry, looked up, the tested form may be a part): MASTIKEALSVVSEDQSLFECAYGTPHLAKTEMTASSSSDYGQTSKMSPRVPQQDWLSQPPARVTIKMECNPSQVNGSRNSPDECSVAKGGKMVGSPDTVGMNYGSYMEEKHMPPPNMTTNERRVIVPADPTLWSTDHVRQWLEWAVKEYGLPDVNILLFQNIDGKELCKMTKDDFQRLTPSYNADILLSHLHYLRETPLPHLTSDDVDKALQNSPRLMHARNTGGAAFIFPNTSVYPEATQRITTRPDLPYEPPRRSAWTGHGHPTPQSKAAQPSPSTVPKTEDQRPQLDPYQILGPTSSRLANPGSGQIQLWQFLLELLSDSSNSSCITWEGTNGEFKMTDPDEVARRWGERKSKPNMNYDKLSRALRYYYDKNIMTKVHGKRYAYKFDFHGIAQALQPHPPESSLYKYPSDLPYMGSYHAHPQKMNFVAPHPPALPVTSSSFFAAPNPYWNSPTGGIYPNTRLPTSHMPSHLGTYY
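His-tagged ERG Ets domain (1 uM in the protein solution; 300mM KCl, 50mM Tris-HCl, 1mM EDTA, 1mM DTT, pH 7.5) received compound, then a probe mix of 5 nM fluorescein-DNA and 100nM Texas-615-DNA. Fluorescence polarization was read for both dyes.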
TRb-SRC2 inh – TRbeta-SRC2 interaction inhibition; 0.065% of 280,000 active; TRbeta-SRC2 peptide binding, fluorescence polarization; receptor liganded with 1 µM T3; P10828; Potency, µM (highest dose often 106 µM), inactives show at the top dose activity change, negative = inhibition, usual class: inhibitors;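 note: plate controls were bound peptide for no effect and peptide without receptor for full effect; nearly all actives have a fitted effect of over 50% in size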
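Binding of a 20-amino-acid Texas Red SRC2 peptide (20 nM) to TRb ligand-binding domain (0.6 uM) with agonist T3 at 1 uM was followed by fluorescence polarization after a 5 hr room-temperature incubation.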
Anesthetic bind – binds horse apoferritin like a general anesthetic; P02791; apoferritin/1-aminoanthracene competitive binding, fluorescence; Potency, µM (series often up to 77.5 µM), inactives show at the top dose activity change, negative = displacement, usual class: inhibitors; 0.074% of 350,000 active; AID 485281; note: % is set by controls: 0 for no effect and ±100 for the full control effect; nearly all actives have a fitted effect of over 20% in size
Target sequence (P02791 2-175 limits assumed): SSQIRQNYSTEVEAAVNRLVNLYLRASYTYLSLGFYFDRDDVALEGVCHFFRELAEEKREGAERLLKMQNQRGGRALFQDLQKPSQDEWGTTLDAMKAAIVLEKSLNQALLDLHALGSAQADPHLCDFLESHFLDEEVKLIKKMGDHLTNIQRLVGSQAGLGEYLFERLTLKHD
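Probe: 1-aminoanthracene (50% saturated, PBS). Protein: horse-spleen apoferritin, 10 uM. Incubation: 10 min, room temperature. Detection: 380 nm excitation, 535 nm emission. Analysis: normalized response, four-parameter Hill.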
TexasRed fluor – alters Texas Red total fluorescence, flagging assay interference; TRb/SRC2 Texas Red total fluorescence interference; Potency, µM (series often up to 106 µM), inactives show at the highest dose fluorescence change, negative = quenching; 0.29% of 280,000 active; AID 1479; active = well fitted curve in either direction with a large enough effect; inconclusive = small, poorly fitted or top-dose-only effect; note: % is set by controls: 0 for no effect and ±100 for the full control effect
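Flags fluorescent or light-absorbing compounds by total fluorescence, S + 2P, at 555 nm excitation and 632 nm emission. Mixture: 20 nM Texas Red SRC2 peptide, 0.6 uM human TRb LBD, 1 uM T3, 5% DMSO; compound exposure 5 h at ambient temperature.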
An asterisk follows results filed as active; [ ] = remark or other dose. Unless noted, calls come from the whole dose curve; as a rule, active = well fitted curve in the direction sought with a large enough effect; inconclusive = small, poorly fitted or top-dose-only effect, or another doubt; inactive = no such curve, though single readings can be large; an effect the other way counts as inactive or inconclusive. Potency is the fitted concentration of half-maximal effect.

Screening O=C(Nc1cccc(Cl)c1)OCC#CCCl returned TRb-SRC2 inh 0.79µM*, Anesthetic bind -7% and TexasRed fluor 7.9µM*[fluorescent].
Screening CCCOc1ccc(CN2C(=O)C(=O)c3cccc(C)c32)cc1 returned ERG-DNA inh 4%, TRb-SRC2 inh -9%, Anesthetic bind 32µM* and TexasRed fluor -3%.
Cc1cc2ccccc2n1CCNC(=O)C(C)(C)C was read as RGS12 GoLoco inh 7%, ERG-DNA inh 22µM*, TRb-SRC2 inh 9%, Anesthetic bind -8% and TexasRed fluor -6%.
`CC(NC(=O)c1c(O)nc2ccccn2c1=O)c1ccccc1` (centres undefined) gave ERG-DNA inh 8%, TRb-SRC2 inh -7%, Anesthetic bind 2% and TexasRed fluor 18µM*[quencher].
For CC1(C(=O)NC2CCCCC2)Cc2ccccc2C(=O)N1Cc1ccc(F)cc1 (centres undefined) the results were ERG-DNA inh 2%, TRb-SRC2 inh -9%, Anesthetic bind 9% and TexasRed fluor 32µM*[quencher].
For C/C(=C\COc1c2ccoc2cc2oc(=O)ccc12)CCC(O)C(C)(C)O (centres undefined) the results were TRb-SRC2 inh -1%, Anesthetic bind -10% and TexasRed fluor -6%.
Cc1ccc(-c2nnc(SCC(=O)Nc3ccc4c(c3)oc3ccccc34)n2C)c(Cl)c1 was read as RGS12 GoLoco inh -11%, ERG-DNA inh 1%, TRb-SRC2 inh 4%, Anesthetic bind -16% and TexasRed fluor 1%.
For CCC(=O)N1c2ccccc2C(C)(c2ccccc2)CC1(C)C (centres undefined) the results were ERG-DNA inh -10%, TRb-SRC2 inh 4%, Anesthetic bind 0% and TexasRed fluor -1%.
Screening Cc1cccc(N2CCN(S(=O)(=O)c3ccc(S(=O)(=O)N4CCCC4)cc3)CC2)c1C returned RGS12 GoLoco inh 2%, ERG-DNA inh -15%, TRb-SRC2 inh -2%, Anesthetic bind 0% and TexasRed fluor 1%.
COc1cc(OC)cc(C(=O)NC(=S)NNC(=O)Cc2cccs2)c1 was read as RGS12 GoLoco inh -5%, ERG-DNA inh 14%, TRb-SRC2 inh inconclusive, Anesthetic bind 2% and TexasRed fluor 0.32µM*[quencher].
For COc1ccccc1NC(=O)c1sc2nc(-c3cc4cc(Cl)ccc4oc3=O)[nH]c(=O)c2c1C the results were ERG-DNA inh 1%, TRb-SRC2 inh -11%, Anesthetic bind -11% and TexasRed fluor 18µM*[quencher].
Screening O=S(=O)(O)c1ccc2c(N=Nc3ccc(S(=O)(=O)O)c4ccccc34)c(O)c(S(=O)(=O)O)cc2c1 returned RGS12 GoLoco inh 1%, TRb-SRC2 inh inconclusive and TexasRed fluor -18%.
For CN1[C@@H]2CC[C@H]1CC(OC(=O)[C@@H](CO)c1ccccc1)C2 (some centres undefined) the results were RGS12 GoLoco inh -2%[21.6 µM], TRb-SRC2 inh 1%[53 µM], Anesthetic bind 12%[29.3 µM] and TexasRed fluor -11%[53 µM].
COc1ccc(SCCN2CCN(CCc3ccccc3)CCC2=O)cc1 was read as TRb-SRC2 inh 11%, Anesthetic bind -21% and TexasRed fluor -1%.
Cc1cc(OC(C)C)c2c(-c3ccccc3)cc(=O)oc2c1 was read as RGS12 GoLoco inh -3%, ERG-DNA inh 12%, TRb-SRC2 inh -3%, Anesthetic bind 18µM* and TexasRed fluor -8%.
`O.O.[Mn].[Mn].[Mn].[OH-].[OH-]` gave Anesthetic bind 12%.
CC[n+]1c(C)sc2c(C)cc(C)cc21 was read as RGS12 GoLoco inh 2.5µM*, ERG-DNA inh -8%, TRb-SRC2 inh 2%, Anesthetic bind -7% and TexasRed fluor -1%.
O=C(CNC(=O)c1ccc(Cl)cc1Cl)OCC(=O)c1ccc2c(c1)OCCO2 was read as RGS12 GoLoco inh 4%, ERG-DNA inh -2%, TRb-SRC2 inh -2%, Anesthetic bind 14µM* and TexasRed fluor -1%.
For CCOc1ccc(C2=Cc3cc(OC)c(OC)cc3C(=C(Cl)Cl)O2)cc1 the results were RGS12 GoLoco inh -10%, TRb-SRC2 inh 28µM*, Anesthetic bind inconclusive and TexasRed fluor -19%.
`CCN1/C(=C2\C(=O)N(c3ccccc3)N=C2C)C=Cc2cc(C)ccc21` gave RGS12 GoLoco inh 3.5µM*, ERG-DNA inh 2%, TRb-SRC2 inh -3%, Anesthetic bind -2% and TexasRed fluor -3%.
For CCCn1c(/C=C/c2ccco2)nc2ccccc21 the results were RGS12 GoLoco inh 156%, ERG-DNA inh 13%, TRb-SRC2 inh -19%[53 µM], Anesthetic bind -12% and TexasRed fluor 3.5µM*[quencher].
Screening CCCSc1ncc(Cl)c(C(=O)N(Cc2ccc(N(C)C)cc2)C2CCS(=O)(=O)C2)n1 (centres undefined) returned ERG-DNA inh -1%, TRb-SRC2 inh -13%[53 µM], Anesthetic bind -20% and TexasRed fluor 4.5µM*[quencher].
`Cc1c2ccccc2nc2c(F)c(NCCO)c(F)c(F)c12` gave RGS12 GoLoco inh 20µM*, ERG-DNA inh -11%, TRb-SRC2 inh 5%, Anesthetic bind -6% and TexasRed fluor -14%.
`Fc1ccccc1-c1nc2ccccc2[nH]1` gave RGS12 GoLoco inh 16%, ERG-DNA inh 0%, TRb-SRC2 inh -5%[53 µM], Anesthetic bind -21% and TexasRed fluor 0%[53 µM].
For C[C@@]12C=Cc3occc3[C@H]1CC[C@@]13C[C@@H](CC[C@H]12)[C@@](O)(CO)C3 the results were TRb-SRC2 inh 5%, Anesthetic bind 7% and TexasRed fluor -11%.
For CN(CC(=O)O/N=C(\N)c1cccc([N+](=O)[O-])c1)S(=O)(=O)c1ccccc1 the results were RGS12 GoLoco inh 3%, ERG-DNA inh 4%, TRb-SRC2 inh 1%, Anesthetic bind 28µM* and TexasRed fluor -2%.
For Cn1nc(C(=O)NCc2ccccc2Cl)c2c1-c1ccccc1S(=O)(=O)C2 the results were ERG-DNA inh 14%, TRb-SRC2 inh -28%, Anesthetic bind 4% and TexasRed fluor 100µM*[quencher].
`Cc1ccc2c(Br)cc(Br)c(O)c2n1` gave TRb-SRC2 inh 6% and TexasRed fluor -2%.
`CCCC/C=C\CCCCCCCCCC=O` gave TRb-SRC2 inh 9%[201 µM] and TexasRed fluor 3%[201 µM].
For COc1ccccc1CNS(=O)(=O)c1ccc2c(c1)CC(C)N2C(=O)C1CC1 (centres undefined) the results were ERG-DNA inh -3% and Anesthetic bind -11%.
Screening COC(=O)c1ccccc1NC(=O)/C=C/c1ccco1 returned RGS12 GoLoco inh 13%, TRb-SRC2 inh inconclusive, Anesthetic bind -7% and TexasRed fluor 3.2µM*[quencher].
